# Values without a mark were called inactive. Results filed as inconclusive are left out. Where a call stands in place of a potency, no number is given. Active and inactive are the calls of the source. Calls follow the shape of the dose curve; as a rule, active = well fitted curve in the direction sought with a large enough effect; inconclusive = small, poorly fitted or top-dose-only effect, or another doubt; inactive = no such curve, though single readings can be large; an effect the other way counts as inactive or inconclusive. *1 amine or outer side, *2 acyl side, *3 side chain or, on linkers, in order; H or OH if unused. Where a SMILES comes first, the peptide text is derived from it. [ ]: non-standard residue; d: D form. The star is where a group is joined. ξ: configuration not given here. X9 = CCC(C)(N*)C(=O)C1CC[C@@H](C(=O)N[C@@H](Cc2ccccc2)C(=O)NCC(=O)O)N1; X8 = O=C([C@@H]1CC(O)CN1[*:1])[*:2]; aIle = CC[C@@H](C)[C@H](N)C(=O)O; Thr(3ξ) = CC(O)[C@H](N)C(=O)O; ξIva = CCC(C)(N)C(=O)O; Aib = CC(C)(N)C(=O)O
# Assays:
# [1] = Primary fluorescence-based thiol-reactive (MSTI) qHTS assay for identification of artifact compounds. (AID 1845221); settings: MSTI thiol-reactivity probe, 1 h; series mostly up to 53.8 µM; also: nearly all actives have a fitted effect of over 65% in size; also: potency is read from the fitted curve at half-maximal effect;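 as to activity change, negative = thiol reactive: thiol-reactive compounds lower the probe fluorescence signal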
# In short: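 Probe: MSTI 4 uM, PBS pH 7.4, 2% DMSO. Incubation 1 h, RT, light-protected. Readout fluorescence 525/598 nm.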
# [2] = test system: Nanoluciferase (engineered Oplophorus gracilirostris luciferase); test: Primary Nanoluciferase (NLuc) qHTS assay for identification of artifact compounds. (AID 1845222); settings: NLuc-conditioned medium, Nano-Glo luminescence, 5 min; series mostly up to 54.1 µM;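 also: NLuc secreted into diluted conditioned medium of S16 cells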
# In short: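 qHTS format, against NLuc in S16 cell-conditioned medium. Nano-Glo substrate 1:100 was added after 15 min at room temperature. Luminescence was taken after a further 5 min.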
# [3] = Primary redox qHTS assay for identification of artifact compounds. (AID 1845223); settings: Amplex Red/HRP redox cycling with DTT, fluorescence; series mostly up to 53.8 µM
# In short: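 Amplex Red (25 uM) and HRP (250 mU/mL) in HBSS, with compounds for 15 min, then 250 uM DTT for 30 min, room temperature, dark. Fluorescence 525/598 nm read; normalized to DMSO and 10 uM DA3003; Hill fit.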
smiles,measurement,setting,value
CC1(C)C=Cc2c(ccc3c2[N+]([O-])=C2C3(O)CC34NC(=O)C5(CCCN5C3=O)CC4C2(C)C)O1 (centres undefined),Potency,[1],4.12 µM (active)
same,Potency,[2],inactive
COC(=O)C1=CO[C@@H](O[C@@H]2O[C@H](CO)[C@@H](O)[C@H](O)[C@H]2O)/C(=C\CO)[C@@H]1CC(=O)OCCc1ccc(O)cc1,Potency,[1],6.53 µM (active)
same,Potency,[2],inactive
C=CC(C)(O)CCC1C(C)(O)CCC2C(C)(C)CCCC21C (centres undefined),Potency,[1],inactive
same,Potency,[2],inactive
same,Potency,[3],inactive
COc1cccc(OC)c1-c1nc(C(=O)N[C@@H](CC(C)C)C(=O)O)cn1-c1ccnc2cc(Cl)ccc12,Potency,[1],inactive
same,Potency,[2],inactive
CCC(C)/C=C(C)/C=C/C1=CC2=C(Cl)C(=O)C(C)(OC(C)=O)C(=O)C2=CN1C(CC(=O)O)C(=O)O (centres undefined),Potency,[1],0.733 µM (active)
same,Potency,[2],inactive
COc1cc(CO)cc(OC)c1O[C@@H]1O[C@H](CO)[C@@H](O)[C@H](O)[C@H]1O,Potency,[1],inactive
same,Potency,[2],inactive
same,Potency,[3],inactive
C[C@@H]1O[C@@H](O[C@H]2[C@@H]3C=CO[C@@H](O[C@@H]4O[C@H](CO)[C@@H](O)[C@H](O)[C@H]4O)[C@@H]3[C@@]3(CO)O[C@@H]23)[C@H](O)[C@H](OC(=O)/C=C/c2ccc(O)cc2)[C@H]1OC(=O)/C=C/c1ccc(O)cc1,Potency,[1],inactive
same,Potency,[2],inactive
same,Potency,[3],inactive
NC(=O)c1ccc(F)c2c1C[C@@H](N(C1CCC1)C1CCC1)CO2,Potency,[1],inactive
same,Potency,[2],inactive
CC1=CC(=O)CC(C)(C)[C@@]1(O)/C=C/C(C)O[C@@H]1O[C@H](CO)[C@@H](O)[C@H](O)[C@H]1O (some centres undefined),Potency,[1],inactive
same,Potency,[2],inactive
same,Potency,[3],inactive
C=C1C2CCC3CC2(CC(O)C2(O)C1CC(OC1OC(CO)C(O)C(O)C1O)C2(C)C)CC3(C)O (centres undefined),Potency,[1],5.19 µM (active)
same,Potency,[2],inactive
same,Potency,[3],inactive
O=C(/C=C/c1ccc(O)cc1)OC[C@@]1(O)C=C[C@@H]2C(C(=O)O)=CO[C@@H](O[C@@H]3O[C@H](CO)[C@@H](O)[C@H](O)[C@H]3O)[C@@H]21,Potency,[1],5.19 µM (active)
same,Potency,[2],inactive
same,Potency,[3],inactive
CC(=O)OCC1=C[C@@H]2OC(=O)C3=CO[C@@H](O[C@@H]4O[C@H](CO)[C@@H](O)[C@H](O)[C@H]4O)[C@H]1[C@@H]32,Potency,[1],inactive
same,Potency,[2],inactive
same,Potency,[3],inactive
COc1cc(/C=C/C(=O)O[C@@H]2C[C@@](O)(C(=O)O)C[C@@H](O)[C@@H]2O)ccc1O,Potency,[1],6.56 µM (active)
same,Potency,[2],inactive
same,Potency,[3],inactive
CCCCC(=O)N1c2ccccc2NC2=C(C(=O)CCC2)C1c1ccccc1Cl (centres undefined),Potency,[1],inactive
same,Potency,[2],inactive
same,Potency,[3],inactive
CC(=O)O[C@@H]1[C@H](O[C@@H]2O[C@H](CO)[C@@H](O)[C@H](O)[C@H]2O)[C@@H](O[C@@H]2O[C@@H](C)[C@H](O)[C@@H](O[C@@H]3O[C@H](CO)[C@@H](O)[C@H](O)[C@H]3O)[C@H]2O)[C@H](OC(=O)[C@]23CCC(C)(C)C[C@H]2C2=CCC4[C@@]5(C)C[C@H](O)[C@H](O[C@@H]6O[C@H](C(=O)O)[C@@H](O)[C@H](O)[C@H]6O)[C@@](C)(C(=O)O)C5CC[C@@]4(C)[C@]2(C)CC3)O[C@@H]1C (some centres undefined),"activity change, negative = thiol reactive",[1],244% [at 11.5 µM]
same,"activity, negative = inhibition",[2],4.94% [at 11.6 µM]
same,redox activity (% of DA3003),[3],-2.45% [at 11.5 µM]
O=C(O)CC1(O)C(=O)Nc2ccccc21 (centres undefined),Potency,[1],25.1 µM (active)
same,Potency,[2],inactive
same,Potency,[3],inactive
CC(C)C1C(OC(=O)/C=C/c2ccccc2)CC2(C)OC2CCC2(C)OC2C1O (centres undefined),Potency,[1],inactive
same,Potency,[2],inactive
same,Potency,[3],inactive
COCC1OC(n2cnc3c(=O)[nH]cnc32)C(O)C1O (centres undefined),Potency,[1],inactive
same,Potency,[2],inactive
same,Potency,[3],inactive
CC(C)(OC1OC(CO)C(O)C(O)C1O)C1CCC(O)(CO)C2CC(=O)C(C)(O)C2C1 (centres undefined),Potency,[1],inactive
same,Potency,[2],inactive
same,Potency,[3],inactive
COc1cc(C2Oc3c(OC)cc(CCCO)cc3C2CO)ccc1O (centres undefined),Potency,[1],13.1 µM (active)
same,Potency,[2],inactive
same,Potency,[3],inactive
COc1cn(-c2ccc(-n3cccn3)cc2F)nc(-c2ccnn2-c2ccccc2)c1=O,Potency,[1],inactive
same,Potency,[2],inactive
same,Potency,[3],inactive
COC(O)(CC(C)C)C1Oc2cc(C)[nH]c(=O)c2O1 (centres undefined),Potency,[1],inactive
same,Potency,[2],inactive
same,Potency,[3],inactive
COc1cc(/C=C/C(=O)O[C@H]2[C@H](O)[C@@H](CO)O[C@@]2(CO)O[C@H]2O[C@H](CO)[C@@H](O)[C@H](O)[C@H]2O)cc(OC)c1O,Potency,[1],inactive
same,Potency,[2],inactive
same,Potency,[3],inactive
COC(=O)C1=C[C@@H](O)[C@@H](O)[C@H](O[C@@H]2O[C@H](CO)[C@@H](O)[C@H](O)[C@H]2OC(=O)/C=C/c2ccccc2)C1,Potency,[1],inactive
same,Potency,[2],inactive
same,Potency,[3],inactive
CC1CC2OCC3(O)CCC(O)C(C14CC(c1ccoc1)OC4=O)C23CO (centres undefined),Potency,[1],3.29 µM (active)
same,Potency,[2],inactive
same,Potency,[3],inactive
c1ccc2c(Nc3nnc(-c4ccncc4)s3)cccc2c1,Potency,[1],inactive
same,Potency,[2],inactive
same,Potency,[3],inactive
O=C(OCC1=CC(Cl)C(O)C(OC(=O)c2ccccc2)C1O)c1ccccc1 (centres undefined),Potency,[1],inactive
same,Potency,[2],inactive
same,Potency,[3],inactive
CC(CC(C)O[C@@H]1O[C@H](CO)[C@@H](O)[C@H](O)[C@H]1O)OC(=O)/C=C/c1ccc(O)cc1 (some centres undefined),Potency,[1],4.62 µM (active)
same,Potency,[2],inactive
same,Potency,[3],inactive
CC(C)NC(=O)c1ccc(C#Cc2ccncc2)cn1,Potency,[1],inactive
same,Potency,[2],inactive
same,Potency,[3],inactive
C[C@]1(OC(=O)/C=C/c2ccc(O)cc2)C[C@@H](O)[C@]2(O)C=CO[C@@H](O[C@@H]3O[C@H](CO)[C@@H](O)[C@H](O)[C@H]3O)C12 (some centres undefined),Potency,[1],inactive
same,Potency,[2],inactive
same,Potency,[3],inactive
COc1cc2c(cc1O)C(c1ccc(O)cc1)C(C)C(C)C2 (centres undefined),Potency,[1],inactive
same,Potency,[2],inactive
same,Potency,[3],inactive
CC(C)C1(O)NC(=O)C(CC2(O)c3ccccc3N3C(=O)C(C)(C)NC32)n2c1nc1ccccc1c2=O (centres undefined),Potency,[1],inactive
same,Potency,[2],inactive
same,Potency,[3],inactive
CC(=O)O[C@@H]1CC2C(C)(C)C(=O)C=C[C@]2(C)C2CC[C@]3(C)C(=CC(=O)[C@@H]3c3ccoc3)[C@@]21C (some centres undefined),Potency,[1],inactive
same,Potency,[2],inactive
same,Potency,[3],inactive
CCC(C)/C=C(C)/C=C/C1=CC2=C(Cl)C(=O)C(C)(OC(C)=O)C(=O)C2=CN1C(CCCN=C(N)N)C(=O)O (centres undefined),Potency,[1],1.03 µM (active)
same,Potency,[2],inactive
same,Potency,[3],inactive
COc1c(C)c(OCC=C(C)C)cc2c1COC2=O,Potency,[1],inactive
same,Potency,[2],inactive
same,Potency,[3],inactive
C/C=C(\C)C(=O)OC1C(C)C2(O)C3C=C(C)C(=O)C3CC(CO)=CC2C2C(C)(C)C12OC(C)=O (centres undefined),Potency,[1],inactive
same,Potency,[2],inactive
same,Potency,[3],inactive
CC[C@@H](C)[C@H](NC(=O)C(C)(C)NC(=O)[C@H](CCC(N)=O)NC(=O)C(C)(CC)NC(=O)[C@H](Cc1c[nH]c2ccccc12)NC(C)=O)C(=O)N[C@H](C(=O)NC(C)(C)C(=O)N[C@@H](CC(C)C)C(=O)NC(C)(C)C(=O)N1CCC[C@H]1C(=O)N[C@@H](CCC(N)=O)C(=O)NC(C)(C)C(=O)N1CC(O)C[C@H]1C(=O)NC(C)(CC)C(=O)C1CC[C@@H](C(=O)N[C@@H](Cc2ccccc2)C(=O)NCC(=O)O)N1)C(C)O (some centres undefined) (Ac-W[ξIva]Q[Aib][aIle][Thr(3ξ)][Aib]L[Aib]PQ[Aib][X8]-X9),"activity change, negative = thiol reactive",[1],-2.24% [at 6.41 µM]
same,"activity, negative = inhibition",[2],-3.07% [at 6.45 µM]
same,redox activity (% of DA3003),[3],8.28% [at 6.41 µM]
CC1(C)CCC[C@@]2(C)[C@H]1[C@H](O)C=C(CO)[C@]2(O)CO,Potency,[1],inactive
same,Potency,[2],inactive
same,Potency,[3],inactive
CC(=O)O[C@@]1(C)[C@@H]2CC(=C(C)C)C(=O)C[C@@]2(C)CC[C@H]1OC(=O)C1(C)OC1C (some centres undefined),Potency,[1],inactive
same,Potency,[2],inactive
same,Potency,[3],inactive
COc1cc(OC)cc(-c2ccc3c(-c4ccc(F)cc4)[nH]nc3n2)c1,Potency,[1],inactive
same,Potency,[2],inactive
same,Potency,[3],inactive
Nc1ncnc2c1c(COc1cccc(Cl)c1)nn2C1CCOCC1,Potency,[1],inactive
same,Potency,[2],inactive
same,Potency,[3],inactive
Cc1cc(O[C@@H]2O[C@H](COC(=O)CC(=O)O)[C@@H](O)[C@H](O)[C@H]2O)c(C(C)C)cc1O,Potency,[1],5.19 µM (active)
same,Potency,[2],inactive
same,Potency,[3],inactive
COC(=O)C1=CO[C@@H](O[C@@H]2O[C@H](CO)[C@@H](O)[C@H](O)[C@H]2O)[C@@H]2[C@@H](C)[C@@H](O)C(O)[C@H]12 (some centres undefined),Potency,[1],inactive
same,Potency,[2],inactive
same,Potency,[3],inactive
CCC(CC)CC1(C(=O)Nc2ccccc2SC(=O)C(C)C)CCCCC1,Potency,[1],inactive
same,Potency,[2],inactive
same,Potency,[3],inactive
CC1(C)CC[C@]2(C(=O)O)CC[C@]3(C)C(=CCC4[C@@]5(C)CC[C@H](O[C@H]6O[C@H](C(=O)O)[C@@H](O)[C@H](O[C@@H]7O[C@H](CO)[C@H](O)[C@H](O)[C@H]7O)[C@H]6O)C(C)(C)C5CC[C@]43C)[C@@H]2C1 (some centres undefined),"activity change, negative = thiol reactive",[1],239% [at 11.5 µM]
same,"activity, negative = inhibition",[2],2.24% [at 11.6 µM]
same,redox activity (% of DA3003),[3],8.43% [at 11.5 µM]
COc1cc2nc(=NC(=O)c3cccnc3)n3c(c2cc1OC)NCC3,Potency,[1],inactive
same,Potency,[2],inactive
same,Potency,[3],inactive
CC(=O)OCC1OC(OC2COC(OC3COC(OC4C(OC5C(CO)OC(OC6CCC7(C)C(CCC8(C)C7CC=C7C9CC(C)(C)CCC9(C(=O)OC9OC(CO)C(O)C(O)C9OC9OCC(OC%10OCC(O)(CO)C%10O)C(O)C9O)C(O)CC78C)C6(C)C)C(O)C5O)OCC(O)C4O)C(O)C3O)C(O)C2O)C(OC(=O)/C=C/c2ccccc2)C(O)C1OC(C)=O (centres undefined),"activity change, negative = thiol reactive",[1],153% [at 6.41 µM]
same,"activity, negative = inhibition",[2],4.35% [at 6.45 µM]
same,redox activity (% of DA3003),[3],-4.05% [at 6.41 µM]
CC1OC(OC2C(OC3C(O[C@H]4CC[C@@]5(C)C(CC[C@]6(C)C5CC=C5C7CC(C)(C)CC(O)[C@]7(C)CC[C@]56C)C4(C)C)OC(C(=O)O)C(O)C3O)OCC(O)C2O)C(O)C(O)C1O (some centres undefined),"activity change, negative = thiol reactive",[1],167% [at 11.5 µM]
same,"activity, negative = inhibition",[2],4.85% [at 11.6 µM]
same,redox activity (% of DA3003),[3],9.66% [at 11.5 µM]
